From publication PMC13494018
Values without a mark were called inactive. No rule for the calls is given here.

B1: d2r2_design_ppi_370_dldesign_0_cycle1_af2pred (protein)
chain: RVISPAEIVELHTAANAALREALEGDPEAGLARLRAVADRAAALSPALGAALRAEAEGARAALAAAAAAAAA
B2: d2r7_design_ppi_460_dldesign_0_cycle1_af2pred (protein)
chain: AAALAAARAAAAAAAAEAVARAAAEGPGLGLLMANEAARLLREAAAGDAAEVRAAAARLLAFAEQAIAAARANRAQAAAAR
B3: d2r6_design_ppi_95_dldesign_0_cycle1_af2pred (protein)
chain: AEAQAQAKAIVQQGYQDARALIDKYGLPVAAKVKVFNLVSAGAIIAEQGGTVEEVAAAVEAALAAAKAAAA
B4: d2r6_design_ppi_356_dldesign_0_cycle0_af2pred (protein)
chain: SEEELEKTRASLEQLKGLAEWQAAQHPEQAPLYAEAARLAEEGMKATVEEARQLGAQASALLGRAVGAAAA
B5: d2r7_design_ppi_218_dldesign_0_cycle0_af2pred (protein)
chain: SAAEAEAKRYINHAETTLATAKQLAERSTPEQAARYYRAAGEIAWKDYEKAGEALSPEEGEKMRKKGKEVKEELEKKAKELEEK
B6: d2r6_design_ppi_176_dldesign_0_cycle1_af2pred (protein)
chain: ALREEVEKKMGEVLDLLKELQEKKKKGELTPEQIELMQQSMRELAKAAGYLASGDKVEEAKKEAEKALELAKKALEE
B7: d2r7_design_ppi_31_dldesign_0_cycle1_af2pred (protein)
chain: AEAEALEAGAQVLSIVTATRAQTVAAFAQDPALGRQMYRQLQAAVRLAETTAKAYPAVAAELLAAAAAARAEAQAAL
B8: d2r6_design_ppi_493_dldesign_0_cycle1_af2pred (protein)
chain: SATEAQVAAVKAKIDAATQAALNAHAARLTAAGIQAVIQTAYDASKAAGAEVKAGGDPEKAAAAAIKAVNDTAEAAAA
B9: d2r6_design_ppi_32_dldesign_0_cycle1_af2pred (protein)
chain: MKEELKKALKNAEDAAATAKQVAASDPEAKAKVEELEKEARKLAKEGLEGTEEKAEEALKRVGELTREILRIASQQFAKQQA
B10: d2r6_design_ppi_165_dldesign_0_cycle0_af2pred (protein)
chain: MEVVEKVAELARKAAEAVERNLGEGFALAIQAADLAAEHEEVAEEAAEAAEEVLRKRAEEHPEHRERLLRLAEDFRSAVAHLLAQKA
B11: d2r2_design_ppi_470_dldesign_0_cycle1_af2pred (protein)
chain: AAARARAYVALWQAANRAFAAAFATGSDAALAAARAAAAAAGAVLPGGRDAFLATVDSQAAALRAARAAAAAAAAA
B12: d2r6_design_ppi_69_dldesign_0_cycle0_af2pred (protein)
chain: ALEELRRRASELWRALSPEARQAAARAVNARVAGDEAAAEAILAEQEARDPEQGALARAAADAALAAIDLANAQAAAAARAAAAAA
B13: d2r6_design_ppi_333_dldesign_0_cycle0_af2pred (protein)
chain: MEEEGKKKAEEALKKAEESLKLAKSGKKLKEAEKKFAEALSLMEEAKPYLNKNPEVNKKLSKKLGEAAKALIAAKA
B14: d2r2_design_ppi_429_dldesign_0_cycle1_af2pred (protein)
chain: AAAEALRRALGAVLVAAHEAANRAAAERGLAAAEEVLAAGRAAGHALAARHPGAALARRAVDSQVAASAHVARHIAARAAALR
B15: d2r6_design_ppi_69_dldesign_0_cycle1_af2pred (protein)
chain: GLEAAQAEASRLWRQLTPEGRAAAARAVNARVAGDTAAAAAILAAAKAADPAQGALAEAAAEALLRAIDLANAQAAAEAAARAAAA
B16: d2r7_design_ppi_474_dldesign_0_cycle1_af2pred (protein)
chain: MASLEAGYQQFLDSIAALPLDRADAQLAAQAARHRELAARYAAAAEAAADPAVAARLRARARDHEAAAAAVEAIRAEVTARAAARA
B17: d2r3_design_ppi_395_dldesign_0_cycle1_af2pred (protein)
chain: SREALRQAGQLAVQAQTLANRGLALLLADPAAAPEAQALLDQAAALGEQAPVAAPVAETGRAQFAALAARL
B18: d2r4_design_ppi_198_dldesign_0_cycle1_af2pred (protein)
chain: AASAAMRAFTAAYGAANAAVARLYAADPAAGAAAARALQAALDEALALGAATGVAGIEEGAAALAAAAAALAAEAAALAAA
B19: d2r6_design_ppi_231_dldesign_0_cycle1_af2pred (protein)
chain: AAAAEAAAAADERIATGAAAVAAMARVGARRGVEAARRLGERMLEAVTRAMAAEDPAAGARAREVGTAVFEAEIAAAAAAAAA

These binders were tested against CD276, Q5ZPR3.
Chain of CD276, Q5ZPR3 (Q5ZPR3 whole entry): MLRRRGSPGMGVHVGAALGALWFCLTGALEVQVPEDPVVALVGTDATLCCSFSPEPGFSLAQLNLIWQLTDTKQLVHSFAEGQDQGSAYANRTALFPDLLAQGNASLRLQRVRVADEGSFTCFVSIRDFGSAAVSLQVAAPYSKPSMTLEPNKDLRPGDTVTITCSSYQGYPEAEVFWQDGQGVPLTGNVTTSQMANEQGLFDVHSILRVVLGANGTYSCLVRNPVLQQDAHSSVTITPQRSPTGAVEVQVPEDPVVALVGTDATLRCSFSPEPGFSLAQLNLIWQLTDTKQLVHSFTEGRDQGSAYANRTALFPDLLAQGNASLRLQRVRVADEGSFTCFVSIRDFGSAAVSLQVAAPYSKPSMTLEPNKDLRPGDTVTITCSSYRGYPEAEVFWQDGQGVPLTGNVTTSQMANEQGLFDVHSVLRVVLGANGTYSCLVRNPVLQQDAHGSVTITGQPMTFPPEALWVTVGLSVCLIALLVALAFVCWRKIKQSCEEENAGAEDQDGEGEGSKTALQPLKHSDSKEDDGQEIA
With B1 the “binding in a display sort” value was “not found”.
In the case of B2, the “binding in a display sort” value is reported as “not found”.
With B3 the “binding in a display sort” value was “not found”.
In the case of B4, the “binding in a display sort” value is reported as “not found”.
In the case of B5, the “binding in a display sort” value is reported as “not found”.
With B6 the “binding in a display sort” value was “not found”.
For B7, the “binding in a display sort” value was “not found”.
For B8, the “binding in a display sort” value was “not found”.
With B9 the “binding in a display sort” value was “not found”.
In the case of B10, the “binding in a display sort” value is reported as “not found”.
In the case of B11, the “binding in a display sort” value is reported as “not found”.
For B12, the “binding in a display sort” value was “not found”.
For B13, the “binding in a display sort” value was “not found”.
For B14, the “binding in a display sort” value was “not found”.
In the case of B15, the “binding in a display sort” value is reported as “not found”.
With B16 the “binding in a display sort” value was “not found”.
With B17 the “binding in a display sort” value was “not found”.
In the case of B18, the “binding in a display sort” value is reported as “not found”.
With B19 the “binding in a display sort” value was “not found”.
